This is an account of results in the supplement of paper PMC9925115.

Several values for one entry are separate records, joined by “and”; a condition that tells them apart may be missing. Identical values can stand only once. Counter-ions that a name gives are not always drawn.

The test system of this experiment is FLX1 + dox-induced PRKAR1A G325D. Briefly: difference in log2 fold change of viability vs plate median (dox-induced PRKAR1A G325D minus uninduced); higher = compound less effective when PKA is inhibited. The settings on record: concentration: not stated (2 or 5 uM); 5 days. As for the experimental part:
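For each plate a log2 fold change vs the plate median was derived, and the values without dox were subtracted from those with dox, averaged over three biological replicates.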
For the compound `Cc1c(NC(=O)c2ccc(C(C)(C)C)cc2)cccc1-c1cn(C)c(=O)c(Nc2ccc(C(=O)N3CCOCC3)cc2)n1`, the “difference in log2 fold change of viability” value (“difference in log2 fold change” below) is 0.119.
Then `CN1CCCN(C(=O)c2cccc(-c3ccc(/C=C4/C(=O)Nc5ccc(Cl)cc54)o3)c2)CC1`, with -0.148.
Under `Nc1cccc(-c2cc3c(Oc4cccc(O)c4)ncnc3[nH]2)c1` stands -0.478; under `CCc1cccc(CC)c1NC(=O)N1Cc2[nH]nc(NC(=O)c3ccc(N4CCN(C)CC4)cc3)c2C1`, 0.41; under `C=CC(=O)Nc1cccc(Nc2nc(Nc3ccc(NC4CN(CCF)C4)cc3OC)ncc2C(F)(F)F)c1`, -0.839.
Under `CCN1CCN(Cc2ccc(-c3cc4c(N[C@H](C)c5ccccc5)ncnc4[nH]3)cc2)CC1` stands -0.338; under `O=C(c1ccc(/C=C/c2n[nH]c3ccccc23)cc1)N1CCNCC1`, -0.0816; under `CN(C)Cc1cccc(N/C(=C2\C(=O)Nc3cc(C(N)=O)ccc32)c2ccccc2)c1`, -0.409.
For `COc1cc(Nc2ncc3c(n2)-c2ccc(Cl)cc2C(c2c(F)cccc2OC)=NC3)ccc1C(=O)O` [Alisertib (MLN8237)], the “difference in log2 fold change” value was -0.903.
For `Cc1cc(C)c(/C=C2\C(=O)Nc3ccccc32)[nH]1` [Semaxanib (SU5416)], the “difference in log2 fold change” value came to 0.256.
Then `C[C@]1(O)C[C@@H](c2nc(-c3ccc4ccc(-c5ccccc5)nc4c3)c3c(N)nccn32)C1` [Linsitinib (OSI-906)], with 0.468.
Under `CN(c1ncccc1CNc1nc(Nc2ccc3c(c2)CC(=O)N3)ncc1C(F)(F)F)S(C)(=O)=O` stands 0.235 and 0.428; under `O=C(O)c1ccc(-c2c[nH]c3ncc(-c4ccccc4)cc23)cc1C1CCCC1`, 0.0725; under `Cc1ccc(Nc2nccc(N(C)c3ccc4c(C)n(C)nc4c3)n2)cc1S(N)(=O)=O` [Pazopanib], 0.0453.
In the case of `O=C1NC(=O)/C(=C/c2ccc3c(c2)OC(F)(F)O3)S1`, the “difference in log2 fold change” value is -0.0198.
On to `C=CC(=O)Nc1cccc(Oc2nc(Nc3ccc(N4CCN(C)CC4)cc3OC)ncc2Cl)c1`, for which the “difference in log2 fold change” value is -1.14.
Regarding `Cc1[nH]c(/C=C2\C(=O)Nc3ccc(S(=O)(=O)N(C)c4cccc(Cl)c4)cc32)c(C)c1C(=O)N1CCN(C)CC1`, the “difference in log2 fold change” value turned out to be 0.163.
For the compound `CCc1cc(Nc2nccc(-c3c(-c4ccc(OC)c(C(=O)Nc5c(F)cccc5F)c4)nc4ccccn34)n2)c(OC)cc1N1CCC(N2CCN(S(C)(=O)=O)CC2)CC1`, the “difference in log2 fold change” value came to 0.164.
`FC(F)c1nc2ccccc2n1-c1nc(N2CCOCC2)nc(N2CCOCC2)n1`: the “difference in log2 fold change” value was found to be 0.435.
Turning to `CN1CCN(c2ccc3nc(-c4c(N)c5c(F)cccc5[nH]c4=O)[nH]c3c2)CC1` [Dovitinib (TKI-258) Dilactic Acid], the “difference in log2 fold change” value was -0.364.
`CNC(=O)c1cc(Oc2ccc(NC(=O)Nc3ccc(Cl)c(C(F)(F)F)c3)cc2)ccn1` [Sorafenib Tosylate]: the “difference in log2 fold change” value was -0.44.
Under `O=c1cc(-c2cccc3c2Sc2ccccc2S3)oc(N2CCOCC2)c1` stands 0.329.
Under `C=CC(=O)Nc1cccc(Oc2nc(Nc3ccc(N4CCN(C)CC4)cc3)ncc2Cl)c1` stands -0.131; under `CNC(=O)c1cc(Oc2ccc(NC(=O)Nc3cc(C(C)(C)C)nn3-c3ccc4ncccc4c3)c(F)c2)ccn1` [Rebastinib (DCC-2036)], 0.37.
Under `CCN1CCN(Cc2ccc(C(=O)Nc3ccc(C)c(Oc4ccc5c(c4)CC(=O)N5)c3)cc2C(F)(F)F)CC1` stands -0.078; under `FC(F)(F)c1ccc(/C=C/c2nc(COc3ccc(CCCCn4ccnn4)cc3)co2)cc1` [Mubritinib (TAK 165)], 0.102; under `Cc1ccc(NC(=O)c2ccc(CN3CCN(C)CC3)cc2)cc1Nc1nccc(-c2cccnc2)n1` [Imatinib Mesylate (STI571)], 0.343.
Take `CO[C@H]1C[C@@H]2CC[C@@H](C)[C@@](O)(O2)C(=O)C(=O)N2CCCC[C@H]2C(=O)O[C@H]([C@H](C)C[C@@H]2CC[C@@H](OC(=O)C(C)(CO)CO)[C@H](OC)C2)CC(=O)[C@H](C)/C=C(\C)[C@@H](O)[C@@H](OC)C(=O)[C@H](C)C[C@H](C)/C=C/C=C/C=C/1C`: the “difference in log2 fold change” value was 0.457.
`C[S+]([O-])c1ccc(-c2nc(-c3ccc(F)cc3)c(-c3ccncc3)[nH]2)cc1` (stereo not given): the “difference in log2 fold change” value is -0.00802.
Under `CC(C)c1cnn2c(NCc3ccccc3)cc(NCCCCCCN)nc12` stands -0.0617; under `Cc1cn(-c2cc(NC(=O)c3ccc(C)c(Nc4nccc(-c5cccnc5)n4)c3)cc(C(F)(F)F)c2)cn1` [Nilotinib (AMN-107)], 0.157.
Under `C#Cc1cccc(Nc2ncnc3cc(OCCOC)c(OCCO)cc23)c1` stands -0.763; under `COc1cc2ncnc(Oc3ccc(CC(=O)Nc4cnn(C(C)C)c4)cc3)c2cc1OC`, -0.126; under `O=c1ccc2ccc(O)c(O)c2o1` [Daphnetin], -0.062.
Turning to `CC[C@H](CO)Nc1nc(NCc2ccccc2)c2ncn(C(C)C)c2n1` [Roscovitine (Seliciclib,CYC202)], the “difference in log2 fold change” value amounted to 0.0426.
With `O=C(Nc1cccc(Cl)c1)Nc1ncc(CCNc2ncnc3ccsc23)s1` [SNS-314 Mesylate], the “difference in log2 fold change” value is -0.153.
Then `COc1cc(N2CCC(N(C)C)CC2)ccc1Nc1ncc(Cl)c(Nc2ccccc2P(C)(C)=O)n1`, with -1.41; and `N#Cc1c(Oc2ccc(F)c(NC(=O)Cc3cccc(C(F)(F)F)c3)c2)ccc2nc(NC(=O)C3CC3)sc12`, with -0.168; and `C=CC(=O)Nc1ccc2ncnc(Nc3ccc(OCc4cccc(F)c4)c(Cl)c3)c2c1`, with -0.53.
Under `C=CC(=O)Nc1cc(Nc2nccc(-c3cn(C)c4ccccc34)n2)c(OC)cc1N(C)CCN(C)C` [Osimertinib (AZD9291)] stands -0.173.
